Laboratory results reported in PubChem BioAssay (NCATS).
Records with an inconclusive call do not appear. Active and inactive are the calls of the source. Unless noted, the call rests on the fitted dose curve.

Columns and labels:
[1] = qHTS profiling of the MIPE4 collection as inhibitors of Plasmodium falciparum (DD2) proliferation (AID 743345; call rule not given here); conditions: P. falciparum Dd2 in erythrocytes, SYBR Green DNA, 72 h; at 28.5 µM (top of the series) unless noted
In short: (§1)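 Erythrocytes infected with P. falciparum (0.3% parasitemia, 2.5% hematocrit) incubated with compounds 72 h at 37 C, 5% CO2. Lysis with saponin/Triton buffer containing SYBR Green I, overnight at room temperature in the dark; DNA fluorescence (485/535 nm) normalised to 0.29 uM artemisinin and DMSO.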

[2] = qHTS profiling of the MIPE4 collection as inhibitors of Plasmodium falciparum (DD2) proliferation (Rep 2) (AID 743346; call rule not given here); conditions: P. falciparum Dd2 in erythrocytes, SYBR Green DNA, 72 h; at 28.5 µM (top of the series) unless noted
In short: as §1

[3] = qHTS for Inhibitors of the Functional Ribonucleoprotein Complex (vRNP) of Lassa (LASV) Arenavirus: LASV Primary Screen - GLuc reporter signal (AID 1347082; calls by dose curve; tested in HEK293 reporter line; further: nearly all actives have a fitted effect of over 60% in size)
[4] = qHTS for Inhibitors of the Functional Ribonucleoprotein Complex (vRNP) of Lassa (LASV) Arenavirus: Viability assay - alamar blue signal for LASV Primary Screen (AID 1347083; calls by dose curve; tested in HEK293 reporter line; further: nearly all actives have a fitted effect of over 80% in size)
[5] = qHTS for Inhibitors of the Functional Ribonucleoprotein Complex (vRNP) of Lymphocytic Choriomeningitis Arenaviruses (LCMV): Viability assay - alamar blue signal for LCMV Primary Screen (AID 1347085; calls by dose curve; tested in HEK293 reporter line; further: nearly all actives have a fitted effect of over 80% in size)
[6] = target: Nucleoprotein (Lymphocytic choriomeningitis virus (strain Armstrong)) (UniProt P09992); experiment: qHTS for Inhibitors of the Functional Ribonucleoprotein Complex (vRNP) of Lymphocytic Choriomeningitis Arenaviruses (LCMV): LCMV Primary Screen - GLuc reporter signal (AID 1347086); further: nearly all actives have a fitted effect of over 70% in size
[7] = Cytotoxicity counterscreen for inhibitors of SARS-CoV-2 cell entry (AID 1645845); further: nearly all actives have a fitted effect of over 50% in size
In short: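 Expi293F/hACE2 cells seeded overnight; cpd pin-transferred in DMSO, 1 h preincubation, + media, 48 h 37 C 5% CO2; ATPLite 1step luminescence; normalized to cells and no cells.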

[8] = Primary qHTS to identify inhibitors of SARS-CoV-2 cell entry (AID 1645846); conditions: activity change, negative = inhibition: at 57.1 µM (top of the series) unless noted; further: nearly all actives have a fitted effect of over 45% in size
In short: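 Luminescence readout (Bright-Glo luciferase) 48 h after pseudoparticle addition. HEK293-ACE2 cells, 1500/well; compound pre-incubation 1 h; Normalized to spike PP and bald PP.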

CRL-7250 = normal cell line; experiment: qHTS assay to identify novel small-molecules to repurpose for Merkel cell carcinoma treatment (AID 1296009; active means well fitted curve in the direction sought with a large enough effect; an effect the other way counts as inactive or inconclusive; further: nearly all actives have a fitted effect of over 60% in size); conditions: MCC and control cell lines, CellTiter-Glo viability, 72 h; series mostly up to 92 µM
In short: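 Cells exposed to NPC (8-point) and MIPE (11-point) compound dilutions for 72 hr at 37 degree celsius; viability read by CellTiter-Glo luminescence, normalized to no-cell and DMSO in-plate controls.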

[9] = qHTS profiling of the MIPE4 collection as inhibitors of Plasmodium falciparum (3D7) proliferation (AID 743344; call rule not given here); conditions: P. falciparum 3D7 in erythrocytes, SYBR Green DNA fluorescence, 72 h; at 28.5 µM (top of the series) unless noted
In short: as §1

[10] = KB-8-5-11 P-gp reporter qHTS against the NCATS DSHEA and TCM libraries (AID 1919977; active means well fitted curve in the direction sought with a large enough effect; an effect the other way counts as inactive or inconclusive)
In short: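 P-gp-overexpressing KB-8-5-11 cells (500/well) were plated in colchicine-free DMEM with 10% FBS, attached ~4 h, then exposed to substance titrations for ~72 h at 37C. Viability was read by CellTiter-Glo luminescence.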

[11] = target: Nuclear receptor subfamily 1 group I member 3 (Homo sapiens) (UniProt Q14994); experiment: Primary qHTS for antagonist of constitutive androstane receptor (CAR) against the NCATS DSHEA and TCM libraries (AID 1794836; active means well fitted curve in the direction sought with a large enough effect; an effect the other way counts as inactive or inconclusive)
In short: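 HepG2 cells stably carrying hCAR and a CYP2B6 luciferase reporter (2,500 cells/well) attached for 5 h, then received compounds with 48 uM CITCO for 24 h at 37C. ONE-Glo luminescence read antagonism; CellTiter-Fluor (405/540 nm) gave viability.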

[12] = target: Alpha-galactosidase (Coffea arabica) (UniProt Q42656); experiment: Counterscreen for Glucocerebrosidase Inhibitors: qHTS Assay for Coffee Bean alpha-Galactosidase at pH 4.5 (AID 957; active means well fitted curve in the direction sought with a large enough effect; an effect the other way counts as inactive or inconclusive)
In short: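 Green coffee bean enzyme (2 nM final) was incubated with compounds (0.7 nM to 77 uM) and 4-methylumbelliferyl alpha-D-galactopyranoside (80 uM final) in 50 mM citric acid, 0.005% Tween-20, pH 4.5, 20 min at room temperature; AC50 from Hill fits.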

[13] = target: Alpha-galactosidase (Coffea arabica) (UniProt Q42656); experiment: Counterscreen for Glucocerebrosidase Inhibitors: qHTS Assay for Coffee Bean alpha-Galactosidase at pH 5.9 (AID 998; active means well fitted curve in the direction sought with a large enough effect; an effect the other way counts as inactive or inconclusive)
In short: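 Green coffee bean enzyme (2 nM final) was incubated with compounds (0.7 nM–77 uM) and 4-methylumbelliferyl alpha-D-galactopyranoside (80 uM) in citrate buffer pH 5.9, 20 min at room temperature. High-pH stop; fluorescence 365/440 nm; AC50 from Hill fits.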

[14] = Validation screen for inhibitors of Lassa infection (AID 463096)

Sequence of Nucleoprotein (Lymphocytic choriomeningitis virus (strain Armstrong)) (P09992 whole entry, looked up): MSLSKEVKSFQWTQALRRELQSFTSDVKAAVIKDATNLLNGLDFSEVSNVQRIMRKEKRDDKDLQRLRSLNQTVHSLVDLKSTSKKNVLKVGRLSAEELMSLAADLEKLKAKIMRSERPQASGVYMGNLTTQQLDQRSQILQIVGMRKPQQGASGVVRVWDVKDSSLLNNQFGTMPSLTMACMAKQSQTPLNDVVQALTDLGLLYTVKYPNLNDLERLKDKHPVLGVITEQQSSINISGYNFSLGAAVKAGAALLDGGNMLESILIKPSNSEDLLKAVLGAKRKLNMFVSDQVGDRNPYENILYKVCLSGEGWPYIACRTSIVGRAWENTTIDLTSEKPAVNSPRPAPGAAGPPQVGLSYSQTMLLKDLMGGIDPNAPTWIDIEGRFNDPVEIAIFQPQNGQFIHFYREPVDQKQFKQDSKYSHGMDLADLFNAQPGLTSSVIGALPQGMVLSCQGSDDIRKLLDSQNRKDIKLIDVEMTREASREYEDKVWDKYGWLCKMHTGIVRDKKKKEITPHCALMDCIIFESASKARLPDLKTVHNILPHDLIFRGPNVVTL
Sequence of Alpha-galactosidase (Coffea arabica) (Q42656 whole entry, looked up): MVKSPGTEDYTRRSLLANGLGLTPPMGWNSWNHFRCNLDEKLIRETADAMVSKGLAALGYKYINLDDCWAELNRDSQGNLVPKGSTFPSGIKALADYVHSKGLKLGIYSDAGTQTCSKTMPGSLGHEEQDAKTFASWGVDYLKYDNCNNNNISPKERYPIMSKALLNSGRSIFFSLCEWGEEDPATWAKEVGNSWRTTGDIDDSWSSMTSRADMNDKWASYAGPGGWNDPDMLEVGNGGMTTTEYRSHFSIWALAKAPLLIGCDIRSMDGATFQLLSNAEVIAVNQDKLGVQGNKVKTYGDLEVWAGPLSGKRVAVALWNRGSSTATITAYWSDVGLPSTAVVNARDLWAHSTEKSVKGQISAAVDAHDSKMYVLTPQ
Sequence of Nuclear receptor subfamily 1 group I member 3 (Homo sapiens) (Q14994 whole entry, looked up): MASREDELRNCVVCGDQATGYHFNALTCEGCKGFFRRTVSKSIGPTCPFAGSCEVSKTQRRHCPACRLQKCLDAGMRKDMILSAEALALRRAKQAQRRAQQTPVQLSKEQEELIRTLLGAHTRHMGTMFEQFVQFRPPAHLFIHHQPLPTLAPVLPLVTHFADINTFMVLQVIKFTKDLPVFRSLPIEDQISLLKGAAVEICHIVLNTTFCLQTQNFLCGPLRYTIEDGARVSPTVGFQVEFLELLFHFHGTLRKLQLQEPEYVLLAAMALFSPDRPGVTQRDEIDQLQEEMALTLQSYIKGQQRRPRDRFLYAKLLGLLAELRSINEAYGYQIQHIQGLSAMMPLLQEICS

OC[C@H]1OC(O)C[C@@H](O)[C@H]1O (stereo not given in full)
inactive: Potency [3] | Potency [4] | Potency [5] | Potency [6] | Potency [7] | Potency (CRL-7250)
-3.07%: activity change, negative = inhibition [8]
96%: parasite growth, % of control (lower = inhibition) [2]
88.2%: parasite growth remaining, % of DMSO control (lower = more inhibition) [1]

Cc1cc(NC(=O)Nc2ccc(N(C)C)cc2)c2cc(F)cc(F)c2n1
inactive: Potency [3] | Potency [4] | Potency [5] | Potency [6] | Potency [7] | Potency (CRL-7250)
-12.4% [at 27.1 µM]: activity change, negative = inhibition [8]

CC=CCC=CCCC(=O)[C@H]1O[C@@H]1C(N)=O
65.1%: parasite growth, % of DMSO control [9]
60%: parasite growth, % of control (lower = inhibition) [2]
87.5%: parasite growth remaining, % of DMSO control (lower = more inhibition) [1]
inactive: Potency [3] | Potency [4] | Potency [5] | Potency [6] | Potency (CRL-7250)

COc1ccc(-c2coc3cc(O)ccc3c2=O)cc1
inactive: Potency [3] | Potency [4] | Potency [5] | Potency [6] | outcome [10] | Potency (CRL-7250)

COc1cc(O)c2c(c1)C(=O)c1cc(C)cc(O)c1C2=O
inactive: Potency [3] | Potency [4] | Potency [5] | Potency [6] | Potency [11] | outcome [10] | Potency (CRL-7250)

CCOC1OC(=O)C[C@H]1NC(=O)[C@@H]1CCCN1C(=O)[C@@H](NC(=O)c1ccc(N)c(Cl)c1)C(C)(C)C (stereo not given in full)
67.6%: parasite growth, % of control (lower = inhibition) [2]
265%: parasite growth, % of DMSO control [9]
inactive: Potency [3] | Potency [4] | Potency [5] | Potency (CRL-7250)
97.4%: parasite growth remaining, % of DMSO control (lower = more inhibition) [1]

O=C(NC1CCOCC1)c1ccc(-c2cc(-c3cn[nH]c3-c3ccccn3)ccn2)cc1
inactive: Potency [3] | Potency [4] | Potency [5] | Potency [6] | Potency [7] | Potency (CRL-7250)
-3.94%: activity change, negative = inhibition [8]

O=[N+]([O-])c1ccc(-c2nc(-c3ccc(F)cc3)c(-c3ccncc3)[nH]2)cc1
inactive: outcome [12] | outcome [13] | Potency [14] | Potency [3] | Potency [4] | Potency [5] | Potency [6] | Potency (CRL-7250)

Cc1ccc(O)c(C(CCN(C(C)C)C(C)C)c2ccccc2)c1 (stereo not given)
inactive: Potency [3] | Potency [4] | Potency [5] | Potency [6] | Potency [7] | Potency (CRL-7250)
32%: parasite growth remaining, % of DMSO control (lower = more inhibition) [1]

CC1CCN(c2cc(N3CCN(C)CC3)ccc2NC(=O)c2cc(C#N)c[nH]2)CC1
inactive: Potency [3] | Potency [4] | Potency [5] | Potency [6] | Potency [7] | Potency (CRL-7250)
-17.8%: activity change, negative = inhibition [8]

COc1ccc2c(OCc3nnc4ccc(-c5ccccc5)nn34)ccnc2c1
-13.2%: activity change, negative = inhibition [8]
inactive: Potency [3] | Potency [4] | Potency [5] | Potency [6] | Potency [7] | Potency (CRL-7250)
